Test results taken from PubChem BioAssay (EPA / NIEHS).
Results filed as inconclusive are left out. Activity calls are given as the source filed them. How the source made its calls, unless noted: active means hit-call score of the fitted dose curve at least 0.9, where 1 is the maximum; inconclusive means response in the unintended direction; inactive means score below 0.9.

Experiments:
[1] = ATG_TGFb_CIS: Attagene CIS-FACTORIAL HepG2 Assay for human Transforming Growth Factor (TGF) (AID 2282967; active means hit-call score of the fitted dose curve at least 0.9, where 1 is the maximum; inactive means score below 0.9); settings: HepG2 Attagene CIS TGFb reporter, mRNA transcription; actives raise or lower the signal
In short: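 HepG2 cells transiently transfected with cis-promoter-driven multiple reporter units measure endogenous TF activity; reporter mRNA quantified at 24 h by RT-PCR, FAM labeling, HpaI digestion and capillary electrophoresis. Bidirectional fit vs DMSO.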

[2] = ATG_VDRE_CIS: Attagene CIS-FACTORIAL HepG2 Assay for human Vitamin D Receptor Element (VDRE) (AID 2282968; active means hit-call score of the fitted dose curve at least 0.9, where 1 is the maximum; inactive means score below 0.9); settings: HepG2 VDRE cis-reporter transcription, actives raise or lower the signal
In short: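 Compounds were applied for 24 h to HepG2 cells transfected with promoter-regulated reporter units. Total RNA was reverse-transcribed, and reporter amplicons were fluorescently labelled and sized by capillary electrophoresis.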

[3] = target: Nuclear receptor subfamily 1 group I member 3 (Homo sapiens) (UniProt Q14994); test: ATG_CAR_TRANS: Attagene TRANS-FACTORIAL HepG2 Assay for human Constitutive Androstane Receptor (CAR) (AID 2282969); settings: HepG2 Attagene TRANS-FACTORIAL CAR reporter;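 further: activators raise reporter mRNA above DMSO so AC50 marks induction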
Nuclear receptor subfamily 1 group I member 3 (Homo sapiens), sequence (Q14994 whole entry, looked up, the tested form may be a part): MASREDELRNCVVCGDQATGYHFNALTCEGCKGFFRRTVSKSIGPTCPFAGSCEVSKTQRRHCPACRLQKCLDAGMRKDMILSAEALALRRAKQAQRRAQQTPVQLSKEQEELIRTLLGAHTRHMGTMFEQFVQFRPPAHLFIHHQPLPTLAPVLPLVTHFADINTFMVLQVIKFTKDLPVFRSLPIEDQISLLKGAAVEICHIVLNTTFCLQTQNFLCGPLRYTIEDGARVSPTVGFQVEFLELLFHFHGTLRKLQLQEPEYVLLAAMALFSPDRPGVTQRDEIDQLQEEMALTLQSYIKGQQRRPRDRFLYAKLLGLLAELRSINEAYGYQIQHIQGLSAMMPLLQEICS
In short: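 Transiently transfected HepG2, multiplex TRANS reporters (CAR-Gal4 chimera driving GAL4-UAS reporter). 24 h dosing. Readout: reporter transcript by RT-PCR + capillary electrophoresis, fluorescence intensity; positive direction vs DMSO.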

[4] = target: Estrogen receptor (Homo sapiens) (UniProt P03372); test: ATG_ERa_TRANS: Attagene TRANS-FACTORIAL HepG2 Assay for human Estrogen Receptor alpha (ERa) (AID 2282970); settings: HepG2 Attagene TRANS ERa GAL4 reporter, mRNA
Estrogen receptor (Homo sapiens), sequence (P03372 whole entry, looked up, the tested form may be a part): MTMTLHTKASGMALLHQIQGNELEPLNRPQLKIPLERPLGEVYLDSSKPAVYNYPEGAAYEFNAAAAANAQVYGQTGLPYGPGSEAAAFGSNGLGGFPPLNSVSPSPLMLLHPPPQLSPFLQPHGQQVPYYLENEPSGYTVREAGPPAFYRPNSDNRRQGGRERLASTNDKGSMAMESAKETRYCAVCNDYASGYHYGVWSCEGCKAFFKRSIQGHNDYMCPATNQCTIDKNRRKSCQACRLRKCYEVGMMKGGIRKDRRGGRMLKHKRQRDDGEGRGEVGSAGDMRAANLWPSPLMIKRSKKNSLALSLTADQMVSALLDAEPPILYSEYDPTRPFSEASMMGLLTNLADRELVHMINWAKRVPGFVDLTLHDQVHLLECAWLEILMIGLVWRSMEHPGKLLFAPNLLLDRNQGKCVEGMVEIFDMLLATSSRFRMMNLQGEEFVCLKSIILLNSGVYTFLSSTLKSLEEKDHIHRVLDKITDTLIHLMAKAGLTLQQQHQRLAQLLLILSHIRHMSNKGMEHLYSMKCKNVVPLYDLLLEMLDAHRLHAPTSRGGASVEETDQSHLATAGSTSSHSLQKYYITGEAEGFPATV
In short: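 Reporter mRNA induction after 24 hours, detected by fluorescent RT-PCR and capillary electrophoresis, gives the read-out. Cells are HepG2 transiently transfected with GAL4-UAS reporter transcription units responding to chimeric NR-Gal4. Activity is taken as gain of signal over DMSO baseline.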

[5] = target: X-box-binding protein 1 (Homo sapiens) (UniProt P17861); test: ATG_Xbp1_CIS: Attagene CIS-FACTORIAL HepG2 Assay for human X-box Binding Protein 1 (XBP1) (AID 2282972; active means hit-call score of the fitted dose curve at least 0.9, where 1 is the maximum; inactive means score below 0.9); settings: HepG2 XBP1 cis-element reporter, Attagene multiplex; actives raise or lower the signal
X-box-binding protein 1 (Homo sapiens), sequence (P17861 whole entry, looked up): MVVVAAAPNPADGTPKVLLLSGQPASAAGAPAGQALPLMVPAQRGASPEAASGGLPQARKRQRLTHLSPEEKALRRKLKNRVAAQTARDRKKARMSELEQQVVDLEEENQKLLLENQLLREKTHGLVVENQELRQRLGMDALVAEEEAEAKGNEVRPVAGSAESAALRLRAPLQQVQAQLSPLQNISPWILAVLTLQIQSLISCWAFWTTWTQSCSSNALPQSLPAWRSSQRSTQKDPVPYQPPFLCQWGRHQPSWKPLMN
In short: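 Reporter transcripts were quantified by RT-PCR with fluorescent primer extension and capillary electrophoresis after 24 h chemical exposure. Cells: transiently transfected HepG2 carrying cis-regulated reporter constructs; data fitted bidirectionally relative to DMSO.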

[6] = ATG_GAL4_TRANS: Attagene TRANS-FACTORIAL HepG2 Assay for GAL4 (Internal Marker) (AID 2282976); settings: HepG2 Attagene TRANS GAL4 internal marker reporter
In short: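 RT-PCR/capillary electrophoresis readout of reporter mRNA. HepG2, transient MRTU transfection (GAL4-UAS reporters), 24 h compound exposure. Background-control endpoint, positive direction vs DMSO baseline.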

[7] = target: Oxysterols receptor LXR-alpha (Homo sapiens) (UniProt Q13133); test: ATG_LXRa_TRANS: Attagene TRANS-FACTORIAL HepG2 Assay for human Liver X Receptor alpha (LXRa) (AID 2282980); settings: HepG2 Attagene TRANS reporter, LXRa transactivation
Oxysterols receptor LXR-alpha (Homo sapiens), sequence (Q13133 whole entry, looked up, the tested form may be a part): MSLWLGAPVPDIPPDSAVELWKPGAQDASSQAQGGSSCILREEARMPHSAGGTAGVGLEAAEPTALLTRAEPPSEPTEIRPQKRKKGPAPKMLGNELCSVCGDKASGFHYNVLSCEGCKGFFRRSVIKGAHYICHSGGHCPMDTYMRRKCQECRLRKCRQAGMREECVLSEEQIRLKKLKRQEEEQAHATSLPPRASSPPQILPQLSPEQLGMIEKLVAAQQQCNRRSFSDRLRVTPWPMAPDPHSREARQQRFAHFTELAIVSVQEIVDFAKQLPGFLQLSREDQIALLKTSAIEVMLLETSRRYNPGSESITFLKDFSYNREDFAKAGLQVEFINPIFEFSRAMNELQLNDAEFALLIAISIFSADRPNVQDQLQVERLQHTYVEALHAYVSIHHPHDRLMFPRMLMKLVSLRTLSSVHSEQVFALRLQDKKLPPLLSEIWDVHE
In short: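 Read-out: reporter transcript levels by RT-PCR plus capillary electrophoresis, fluorescence intensity. Transiently transfected HepG2, exogenous NR-GAL4 chimera, GAL4-UAS reporters; 24 h compound exposure. Activity = increase over DMSO negative control.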

[8] = target: Oxysterols receptor LXR-beta (Homo sapiens) (UniProt P55055); test: ATG_LXRb_TRANS: Attagene TRANS-FACTORIAL HepG2 Assay for human Liver X Receptor beta (LXRb) (AID 2282981); settings: HepG2 Attagene TRANS GAL4-LXRb reporter, mRNA
Oxysterols receptor LXR-beta (Homo sapiens), sequence (P55055 whole entry, looked up, the tested form may be a part): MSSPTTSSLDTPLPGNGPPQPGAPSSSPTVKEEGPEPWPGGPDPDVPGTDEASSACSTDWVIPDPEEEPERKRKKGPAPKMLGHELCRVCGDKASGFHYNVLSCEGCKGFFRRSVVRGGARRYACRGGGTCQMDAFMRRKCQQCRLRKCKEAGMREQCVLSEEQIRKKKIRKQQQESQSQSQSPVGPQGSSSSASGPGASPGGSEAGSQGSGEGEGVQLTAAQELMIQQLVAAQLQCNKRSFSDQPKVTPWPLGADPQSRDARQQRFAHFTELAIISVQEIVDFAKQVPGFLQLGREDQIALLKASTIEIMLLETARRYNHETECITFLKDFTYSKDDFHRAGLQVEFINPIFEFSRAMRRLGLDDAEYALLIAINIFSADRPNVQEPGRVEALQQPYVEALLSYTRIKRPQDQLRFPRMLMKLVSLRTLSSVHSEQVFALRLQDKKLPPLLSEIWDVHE
In short: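 Multiplexed reporter assay, HepG2, 24 h dosing. Fluorescence of labelled RT-PCR products after capillary electrophoresis gives transcript level; positive fitting direction relative to DMSO.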

[9] = target: Hepatocyte nuclear factor 4-alpha (Homo sapiens) (UniProt P41235); test: ATG_HNF4a_TRANS: Attagene TRANS-FACTORIAL HepG2 Assay for human Hepatocyte Nuclear Factor 4 alpha (HNF4a) (AID 2282982); settings: HepG2 HNF4a transactivation reporter, mRNA readout
Hepatocyte nuclear factor 4-alpha (Homo sapiens), sequence (P41235 whole entry, looked up, the tested form may be a part): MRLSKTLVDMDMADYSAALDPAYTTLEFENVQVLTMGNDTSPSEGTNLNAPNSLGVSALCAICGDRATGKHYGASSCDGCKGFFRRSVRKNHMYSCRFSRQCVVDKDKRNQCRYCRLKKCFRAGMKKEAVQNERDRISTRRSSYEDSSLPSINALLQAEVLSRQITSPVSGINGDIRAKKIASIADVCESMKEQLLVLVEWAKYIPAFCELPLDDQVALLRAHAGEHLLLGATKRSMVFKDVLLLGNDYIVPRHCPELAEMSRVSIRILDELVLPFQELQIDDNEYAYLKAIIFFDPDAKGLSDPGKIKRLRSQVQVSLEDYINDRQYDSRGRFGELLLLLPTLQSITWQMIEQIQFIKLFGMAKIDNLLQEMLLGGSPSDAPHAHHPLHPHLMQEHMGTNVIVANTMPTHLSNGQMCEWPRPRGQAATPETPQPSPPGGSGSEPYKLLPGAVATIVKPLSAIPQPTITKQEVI
In short: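 Endpoint reflects transcriptional activation of a GAL4-UAS reporter by an HNF4a-GAL4 chimera in transfected HepG2 cells, 24 h post-dosing. Fluorescence from RT-PCR products separated by capillary electrophoresis; DMSO baseline.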

[10] = ATG_M_06_TRANS: Attagene TRANS-FACTORIAL HepG2 Assay for M06 Transcription Factor (Internal Marker) (AID 2282983); settings: HepG2 Attagene TRANS M06 internal marker reporter
In short: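 Read-out: fluorescent reporter cDNA fragments resolved by capillary electrophoresis after RT-PCR and HpaI cut. Source cells were HepG2 carrying transfected multi-reporter GAL4 constructs, dosed 24 h. Increase over DMSO control analysed.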

[11] = ATG_M_32_TRANS: Attagene TRANS-FACTORIAL HepG2 Assay for M32 Transcription Factor (Internal Marker) (AID 2282984); settings: HepG2 Attagene TRANS M32 internal marker reporter;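 further: transcript level of a background control reporter unit measured by RT-PCR and capillary electrophoresis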
In short: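 Internal-marker readout from a multiplexed transcription reporter panel. HepG2 cells were transfected with GAL4-UAS reporter units, treated 24 hours, and reporter transcript levels determined by fluorescence after RT-PCR and capillary separation.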

[12] = target: Nuclear receptor subfamily 4 group A member 2 (Homo sapiens) (UniProt P43354); test: ATG_NURR1_TRANS: Attagene TRANS-FACTORIAL HepG2 Assay for human Nuclear Receptor Related Protein 1 (NURR1) (AID 2282985); settings: HepG2 Attagene TRANS reporter, mRNA readout
Nuclear receptor subfamily 4 group A member 2 (Homo sapiens), sequence (P43354 whole entry, looked up): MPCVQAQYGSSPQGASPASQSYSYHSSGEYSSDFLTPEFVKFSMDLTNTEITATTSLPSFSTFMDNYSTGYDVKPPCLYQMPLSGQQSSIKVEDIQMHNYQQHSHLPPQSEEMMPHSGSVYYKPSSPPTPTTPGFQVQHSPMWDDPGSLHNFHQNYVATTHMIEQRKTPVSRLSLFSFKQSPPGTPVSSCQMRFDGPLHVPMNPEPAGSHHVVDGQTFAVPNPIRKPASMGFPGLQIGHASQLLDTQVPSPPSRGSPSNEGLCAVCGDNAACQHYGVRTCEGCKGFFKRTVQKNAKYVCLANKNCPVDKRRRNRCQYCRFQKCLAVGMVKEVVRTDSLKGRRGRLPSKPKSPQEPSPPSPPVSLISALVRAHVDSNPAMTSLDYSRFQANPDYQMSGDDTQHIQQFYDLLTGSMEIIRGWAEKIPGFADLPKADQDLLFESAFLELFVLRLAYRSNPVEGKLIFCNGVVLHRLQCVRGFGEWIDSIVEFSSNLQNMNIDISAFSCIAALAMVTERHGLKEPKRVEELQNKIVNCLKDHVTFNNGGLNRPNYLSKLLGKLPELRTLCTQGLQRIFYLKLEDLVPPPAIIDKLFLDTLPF
In short: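 Endpoint: reporter mRNA increase relative to DMSO. HepG2 cells transfected with reporter units, treated 24 h; RNA processed by RT-PCR, labelling, HpaI digestion and capillary electrophoresis.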

[13] = target: Nuclear respiratory factor 1 (Homo sapiens) (UniProt Q16656); test: ATG_NRF1_CIS: Attagene CIS-FACTORIAL HepG2 Assay for human Nuclear Respiratory Factor 1 (NRF1) Orphan Gene (AID 2282987; active means hit-call score of the fitted dose curve at least 0.9, where 1 is the maximum; inactive means score below 0.9); settings: HepG2 NRF1 cis-element reporter, Attagene multiplex; actives raise or lower the signal
Nuclear respiratory factor 1 (Homo sapiens), sequence (Q16656 whole entry, looked up): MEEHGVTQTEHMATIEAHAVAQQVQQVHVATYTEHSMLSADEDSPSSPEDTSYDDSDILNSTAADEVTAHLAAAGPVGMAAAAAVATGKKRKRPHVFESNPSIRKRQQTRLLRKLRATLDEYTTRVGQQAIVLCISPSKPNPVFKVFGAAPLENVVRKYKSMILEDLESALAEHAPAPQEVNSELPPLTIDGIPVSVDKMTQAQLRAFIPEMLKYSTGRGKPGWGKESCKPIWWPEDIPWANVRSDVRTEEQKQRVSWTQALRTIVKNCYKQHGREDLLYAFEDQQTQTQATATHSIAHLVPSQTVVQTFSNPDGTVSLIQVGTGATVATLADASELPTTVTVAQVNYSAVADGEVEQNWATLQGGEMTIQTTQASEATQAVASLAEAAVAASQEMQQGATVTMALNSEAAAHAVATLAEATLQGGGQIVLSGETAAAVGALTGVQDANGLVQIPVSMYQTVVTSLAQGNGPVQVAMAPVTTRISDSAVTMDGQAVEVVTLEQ
In short: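 HepG2 cells transiently transfected with multiple reporter transcription units under cis-regulatory promoter control, so endogenous transcription-factor activity is read. After 24 h compound exposure, reporter mRNA quantified by RT-PCR, fluorescent labelling, HpaI digestion and capillary electrophoresis; bidirectional fitting versus DMSO.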

[14] = target: Steroid hormone receptor ERR1 (Homo sapiens) (UniProt P11474); test: ATG_ERRa_TRANS: Attagene TRANS-FACTORIAL HepG2 Assay for human Estrogen-Related Receptor alpha (ERRa) (AID 2282971); settings: HepG2 Attagene TRANS reporter, ERRa transactivation
In short: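 Transfected HepG2, 24 h dosing, ERRa-Gal4 chimera driving GAL4-UAS reporter. Readout: reporter mRNA via RT-PCR plus capillary electrophoresis (fluorescence). Positive direction vs DMSO control.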

[15] = ATG_M_19_TRANS: Attagene TRANS-FACTORIAL HepG2 Assay for M19 Transcription Factor (Internal Marker) (AID 2282974); settings: HepG2 Attagene TRANS-FACTORIAL M19 internal marker reporter
In short: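 HepG2 cells transiently transfected with multiple GAL4-UAS reporter transcription units were exposed to chemicals for 24 h. Reporter mRNA was read by RT-PCR, 6-FAM primer extension, HpaI digestion and capillary electrophoresis; gain of signal fitted relative to DMSO.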

[16] = target: Estrogen-related receptor gamma (Homo sapiens) (UniProt P62508); test: ATG_ERRg_TRANS: Attagene TRANS-FACTORIAL HepG2 Assay for human Estrogen-Related Receptor gamma (ERRg) (AID 2282977); settings: HepG2 Attagene TRANS reporter, ERRg transactivation;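 further: hits increase reporter signal over DMSO so potencies reflect activators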
Estrogen-related receptor gamma (Homo sapiens), sequence (P62508 whole entry, looked up, the tested form may be a part): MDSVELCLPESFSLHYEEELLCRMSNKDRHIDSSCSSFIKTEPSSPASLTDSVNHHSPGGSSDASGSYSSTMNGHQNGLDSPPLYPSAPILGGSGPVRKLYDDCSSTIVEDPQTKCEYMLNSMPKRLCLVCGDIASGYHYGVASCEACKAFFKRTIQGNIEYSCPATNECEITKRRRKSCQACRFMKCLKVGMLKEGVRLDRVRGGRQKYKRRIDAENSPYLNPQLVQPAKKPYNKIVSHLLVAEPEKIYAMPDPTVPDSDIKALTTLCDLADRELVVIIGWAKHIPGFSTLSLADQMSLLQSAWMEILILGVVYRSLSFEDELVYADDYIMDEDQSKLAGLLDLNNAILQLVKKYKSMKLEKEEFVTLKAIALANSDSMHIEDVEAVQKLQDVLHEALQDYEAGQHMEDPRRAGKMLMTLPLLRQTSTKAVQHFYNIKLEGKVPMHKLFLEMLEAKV
In short: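 Induction of reporter transcripts through a chimeric NR-Gal4 protein is quantified in transfected human HepG2 liver cells after 24 h chemical exposure, using RT-PCR with capillary electrophoresis detection and DMSO as baseline.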

[17] = target: Glucocorticoid receptor (Homo sapiens) (UniProt P04150); test: ATG_GR_TRANS: Attagene TRANS-FACTORIAL HepG2 Assay for human Glucocorticoid Receptor (GR) (AID 2282978); settings: HepG2 Attagene TRANS GR reporter, mRNA transcription;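 further: activators score as hits since higher reporter transcript over DMSO is fitted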
In short: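 HepG2 cells transiently transfected with multiplexed reporter units in which chimeric NR-GAL4 proteins drive GAL4-UAS reporters; 24 h compound exposure. Reporter mRNA measured by RT-PCR, 6-FAM labelling, HpaI digestion and capillary electrophoresis; gain-of-signal fitted versus DMSO.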

[18] = target: Transcriptional activator Myb (Homo sapiens) (UniProt P10242); test: ATG_Myb_CIS: Attagene CIS-FACTORIAL HepG2 Assay for human Myeloblastosis (Myb) Proto-Oncogene Transcription Factor (AID 2282986; active means hit-call score of the fitted dose curve at least 0.9, where 1 is the maximum; inactive means score below 0.9); settings: HepG2 Attagene CIS-FACTORIAL Myb reporter transcription; actives raise or lower the signal
Transcriptional activator Myb (Homo sapiens), sequence (P10242 whole entry, looked up): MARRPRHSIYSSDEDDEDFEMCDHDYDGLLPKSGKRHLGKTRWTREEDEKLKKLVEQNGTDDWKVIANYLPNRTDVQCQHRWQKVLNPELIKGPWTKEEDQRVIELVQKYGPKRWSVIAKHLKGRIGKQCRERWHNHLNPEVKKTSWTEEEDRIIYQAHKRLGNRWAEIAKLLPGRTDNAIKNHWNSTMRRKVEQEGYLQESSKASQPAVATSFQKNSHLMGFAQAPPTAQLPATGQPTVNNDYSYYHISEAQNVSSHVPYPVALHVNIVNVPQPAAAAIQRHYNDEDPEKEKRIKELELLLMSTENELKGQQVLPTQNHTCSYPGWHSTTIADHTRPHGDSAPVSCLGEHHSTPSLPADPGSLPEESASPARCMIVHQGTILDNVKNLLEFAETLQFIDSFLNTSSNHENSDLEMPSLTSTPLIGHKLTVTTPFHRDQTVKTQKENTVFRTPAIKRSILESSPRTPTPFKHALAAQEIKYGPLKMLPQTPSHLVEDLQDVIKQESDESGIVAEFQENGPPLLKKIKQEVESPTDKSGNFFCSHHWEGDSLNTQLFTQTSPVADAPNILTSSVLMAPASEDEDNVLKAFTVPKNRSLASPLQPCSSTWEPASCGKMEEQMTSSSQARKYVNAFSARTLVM
In short: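 HepG2 cells were transiently transfected with cis-regulated multiple reporter transcription units reflecting endogenous Myb activity, then exposed to compound for 24 hours. Reporter mRNA was measured by RT-PCR with capillary electrophoresis; bidirectional fitting versus DMSO baseline.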

[19] = target: Bile acid receptor (Homo sapiens) (UniProt Q96RI1); test: ATG_FXR_TRANS: Attagene TRANS-FACTORIAL HepG2 Assay for Farnesoid X Receptor (FXR) (AID 2282979); settings: HepG2 Attagene TRANS FXR-GAL4 reporter transcription;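 further: hits raise reporter mRNA above DMSO so AC50 marks FXR activation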
In short: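 Read-out: fluorescent reporter transcripts quantified by capillary electrophoresis after RT-PCR of total RNA. Source cells were HepG2 transiently carrying chimeric NR-GAL4 plus GAL4-UAS reporter units, dosed 24 h. Activity fitted upward relative to DMSO baseline.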

Measured: AC50

Cc1ccc2c(c1)C(=O)c1ccccc1C2=O
active: [4] 12.4 µM
not listed: [14] | [15] | [16] | [17] | [18] | [19]
inactive: all other assays above

NNC(=O)c1cccc(C(=O)NN)c1
inactive: [1] | [2] | [5] | [6] | [8] | [10] | [11] | [13]

CCCCCC/C=C/C=O
not listed: [2] | [3] | [4] | [10] | [12] | [19]
inactive: all other assays above

CCOC(=O)c1ccc(N(C)C)cc1
active: [2] 65.8 µM
not listed: [6] | [7] | [10] | [14] | [16] | [19]
inactive: all other assays above

CNC(=S)NN
not listed: [3] | [9] | [10] | [14] | [19]
inactive: all other assays above

Nc1ccc(Cl)cc1Cl
inactive: [1] | [5] | [16] | [17] | [19] | [8] | [10] | [11] | [18] | [13]

CC(=O)Nc1ccc2c(c1)Cc1cc(NC(C)=O)ccc1-2
inactive: [1] | [2] | [3] | [5] | [17] | [9] | [10] | [12] | [18]

CC1(C)O[C@@H]2C[C@H]3[C@@H]4C[C@H](F)C5=CC(=O)C=C[C@]5(C)[C@@]4(F)[C@@H](O)C[C@]3(C)[C@]2(C(=O)CO)O1
active: [4] 9.67 µM | [17] 0.0525 µM
inactive: [1] | [2] | [5] | [10] | [11] | [18] | [13]
